Test results published in PubChem BioAssay.
Calls of active or inactive are those of the source.

Biological target: NADPH oxidase 4 (Homo sapiens) (UniProt Q9NPH5)
Assay: compounds shifting NOX4 Amplex Red fluorescence – cell-based, HEK293-NOX4, tetracycline-induced, NOX inhibitor project, primary screen (AID 1160)
Details: HEK293-NOX4, Amplex Red H2O2 fluorescence, 45 min; higher = more signal, called active from +8 up or from −8 down

Chain of NADPH oxidase 4 (Homo sapiens) (Q9NPH5 whole entry, looked up): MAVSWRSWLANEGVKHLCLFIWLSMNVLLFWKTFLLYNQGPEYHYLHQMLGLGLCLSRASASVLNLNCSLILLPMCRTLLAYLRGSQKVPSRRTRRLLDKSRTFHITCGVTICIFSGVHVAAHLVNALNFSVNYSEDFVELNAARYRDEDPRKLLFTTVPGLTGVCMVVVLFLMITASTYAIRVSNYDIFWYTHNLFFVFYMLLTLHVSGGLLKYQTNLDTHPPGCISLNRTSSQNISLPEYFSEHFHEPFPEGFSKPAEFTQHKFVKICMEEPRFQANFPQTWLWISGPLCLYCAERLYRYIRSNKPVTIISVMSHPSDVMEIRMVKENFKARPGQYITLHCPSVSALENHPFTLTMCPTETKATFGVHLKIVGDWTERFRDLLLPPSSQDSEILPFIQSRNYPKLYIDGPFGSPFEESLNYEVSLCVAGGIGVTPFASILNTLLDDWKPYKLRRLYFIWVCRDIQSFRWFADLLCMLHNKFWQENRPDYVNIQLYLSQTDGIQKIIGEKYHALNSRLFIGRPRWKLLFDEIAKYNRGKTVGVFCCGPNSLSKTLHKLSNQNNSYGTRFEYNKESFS

z-score, inactive:
CCOC(=O)C1=CC[C@@H](c2ccc(OC)cc2)N(S(=O)(=O)c2ccc(C)cc2)[C@H]1c1ccc(C)cc1 -0.627
CCOC(=O)C[C@H]1[C@H](OC(=O)Cc2ccc3c(c2)OCO3)[C@@H](NC(=O)c2ccc3ccccc3n2)c2cc(OCCCO)ccc2N1C(=O)Cc1ccc(OC)cc1 0.824
CC(C)(C)N1CC=CC23O[C@@H]4C=CCOC(=O)[C@@H]4[C@H]2C(=O)N(CCO)[C@@H]3C1=O (stereo not given in full) 1.32
CCOC(=O)C1=CC[C@@H](c2ccc(OC)cc2)N(S(=O)(=O)c2ccc(C)cc2)[C@H]1CC -0.911
COc1ccc(NN2C(C(O)c3ccc(I)cc3)C=CC3C(=O)N(C4CCCCC4)C(=O)C32)cc1 (stereo not given) -0.672
C=CCOC(=O)[C@H]1[C@@H]2C(=O)O[C@@H](c3ccccc3)[C@@H](c3ccccc3)N2[C@@H](c2ccc(OCCOC(=O)[C@@H]3C[C@@H]4C(=O)N[C@@H](CCCC[N+](C)(C)C)C(=O)N4[C@@H]3c3ccc(O)cc3)cc2)[C@]12C(=O)Nc1ccc(I)cc12 -1.21
Cc1ccc(S[C@]2(C(=O)NCc3ccccc3)CC(=O)N(Cc3ccccc3C(F)(F)F)[C@@H]2c2ccc(CO)cc2)cc1 0.0366
CC(C)=CCCC(C)=CC(O)C1C=CC2C(=O)NC(=O)C2N1Nc1ccccn1 (stereo not given) -1.61
O=C1O[C@H](c2ccccc2)[C@H](c2ccccc2)N2[C@H]1[C@@H](C(=O)O)[C@]1(C(=O)Nc3ccc(C#CCCO)cc31)[C@H]2c1ccc(OCCO)cc1 1.21
C=CCN1C(=O)[C@@]2(O[C@@H](CCn3cc([C@H](O)c4ccccc4)nn3)[C@H]([Si](C)(C)c3ccc(OC)cc3)[C@H]2C)c2cc(N3C(=O)c4cccc5cccc3c45)ccc21 1.57
NC(=O)NCC#Cc1ccc2c(c1)[C@]1(C(=O)N2)[C@H](c2ccc(OCCO)cc2)N2[C@H](c3ccccc3)[C@H](c3ccccc3)OC(=O)[C@H]2[C@@H]1C(=O)O 0.325
CO[C@H]1O[C@H](CO)[C@@H](OC(=O)Nc2ccc3c(c2)OCO3)[C@H](OC(=O)Nc2ccccc2-c2ccccc2)[C@H]1OC(=O)Nc1ccccc1-c1ccccc1 -0.707
CC1CC/C=C\[C@H]2OC34C=CCN(c5ccc6ccccc6c5)C(=O)[C@H]3N(C(C)CO)C(=O)[C@@H]4C2C(=O)O1 (stereo not given in full) -0.181
COC(=O)[C@@]1(Cc2ccc(OC)cc2)[C@H]2c3cc(C(=O)N4CCCC4)n(Cc4ccc(C(F)(F)F)nc4)c3C[C@H]2CN1C(=O)c1ccccc1 0.564
Cc1ccc(C(C)CC(O)C2C=CC3C(=O)N(C)C(=O)C3N2Nc2ccccc2)o1 (stereo not given) -4.75
C=CC[C@@]1(C(=O)N(C)C)N=C(c2ccc(OCCCO)cc2)O[C@@H]1c1ccccc1CN=[N+]=[N-] 0.736
COC(=O)[C@@]1(Cc2ccccc2)[C@H]2c3cc(C(=O)N4CCCC4)n(Cc4ccc(OC)c(OC)c4)c3C[C@H]2CN1C(=O)c1ccccc1 0.104
N#Cc1ccc(NN2C(C(O)C3CC=CCC3)C=CC3C(=O)N(c4ccccc4)C(=O)C32)cc1 (stereo not given) -2.27
C=C(C)[C@@H]1CC=C(C(O)C2C=CC3C(=O)N(c4ccccc4)C(=O)C3N2Nc2ccc([N+](=O)[O-])cc2)CC1 (stereo not given in full) -2.07
COc1ccc([Si](C)(C)[C@H]2[C@H](CCO)O[C@@]3(C(=O)N(Cc4cccc(N(C=O)c5ccccc5)c4)c4ccccc43)[C@@H]2C)cc1 0.451
CCCCC(O)C1C=CC2C(=O)N(c3ccccc3)C(=O)C2N1Nc1ccc([N+](=O)[O-])cc1 (stereo not given) -1.65
COc1ccc([Si](C)(C)[C@@H]2[C@@H](CC(=O)N3CCC[C@H]3CO)O[C@]3(C(=O)N(Cc4ccc(N5CCOC5=O)cc4)c4ccccc43)[C@H]2C)cc1 1.57
CC(C)NC(=O)[C@@H]1c2ccccc2C(=O)N(Cc2ccccc2C(F)(F)F)[C@H]1c1ccc(CO)cc1 -0.805
CCCCCC1=C2CNC(Cc3ccccc3)(C(=O)OC)C=C2C(C)C1=O (stereo not given) -3.5
CN(C)c1ccc(C(O)C2C=CC3C(=O)N(Cc4ccccc4)C(=O)C3N2n2cnnc2)cc1 (stereo not given) -0.524
O=C(NCC(O)CO)[C@@]1(CCS(=O)(=O)c2ccccc2)N=C(c2ccc(OCCCO)cc2)O[C@H]1c1ccccc1 (stereo not given in full) 1.47
COCCCNC(=O)[C@@H]1c2ccccc2C(=O)N(Cc2ccc(OC(F)(F)F)cc2)[C@H]1c1ccc(CO)cc1 0.915
Cc1ccc(F)cc1S(=O)(=O)N[C@H]1CCN(Cc2ccc(OC(C)C)cc2)C1 -0.777
CC1CC/C=C\[C@H]2OC34C=CCN(c5ccc(Cl)cc5)C(=O)[C@H]3N(CCCCCCO)C(=O)[C@]4(C)C2C(=O)O1 (stereo not given in full) 0.37
O=C1C2C=CC(C(O)c3c(F)cccc3Cl)N(Nc3ccc([N+](=O)[O-])cc3)C2C(=O)N1c1ccccc1 (stereo not given) -2.29
[N-]=[N+]=Nc1ccccc1[C@@H]1OC(c2ccc(OCCCO)cc2)=N[C@]1(CCS(=O)(=O)c1ccccc1)C(=O)NCC(O)CO (stereo not given in full) -0.18
C=CC[C@@]1(C(=O)OC)N=C(c2ccc(OCCCO)cc2)O[C@@H]1c1ccccc1N=[N+]=[N-] 1.43
COC(=O)[C@@]1(Cc2ccc(OC)cc2)[C@H]2c3cc(C(=O)N4CCCC4)n(CCn4cc([N+](=O)[O-])nc4C)c3C[C@H]2CN1C(=O)c1ccccc1 -1.39
CN1C(=O)C2C(C3CC3)C=C3CN(Cc4cccc(Cl)c4)[C@@H]([C@@H](O)Cc4ccccc4)C3C2C1=O (stereo not given in full) 0.0765
COc1ccccc1CN1C(=O)c2ccccc2[C@](Cc2ccccc2I)(C(=O)NCC(C)C)[C@@H]1c1ccc(CO)cc1 0.928
